This excerpt belongs to a sample that is enriched for hits.
Cycloheximide cs – counter-screen for Shiga toxin inhibitors: cycloheximide protein synthesis inhibition | cell reporter, cycloheximide protein synthesis inhibition counterscreen | max response, % | 300,000 compounds, 12% hits | AID 2314; in the data active means max response mostly above about 13%, no sharp cut-off; inactive means mostly below about 14%; further: read at 38.3 µM for the half of the compounds with a filed dose; 0% is about no effect
VACV Venus inh – inhibitors of vaccinia virus (Venus reporter). Vaccinia virus Venus reporter expression, fluorescence. Potency, µM (doses to about 36.5 µM), for inactives: top-dose activity change, negative = inhibition, usual class: inhibitors. 330,000 compounds, 0.46% hits. AID 720580; calls by dose curve; tested in A549 cells; further: potency means the concentration at half of the fitted maximal effect; on the % scale 0 is the no-effect control and ±100 the full control effect; nearly all actives have a fitted effect of over 30% in size
MARV entry inh – blocks Marburg virus binding to or entry into cells; Marburg virus pseudotyped entry inhibition, cell reporter; Potency, µM (titrated, usually from 37.8 µM), for the others: top-dose activity change, negative = inhibition, most hits filed as inhibitors; 300,000 compounds, 1.8% hits; AID 540276; calls by dose curve; tested in HEK293 cells; further: potency means the concentration at half of the fitted maximal effect; on the % scale 0 is the no-effect control and ±100 the full control effect
Shiga toxin inh – Shiga toxin inhibition; Vero cells, Shiga toxin protein synthesis inhibition reporter; inhibition, % at 38.7 µM; 290,000 compounds, 9.2% hits; in the data active means inhibition mostly above about 28%, no sharp cut-off; inactive means mostly below about 43%; further: 0% is about no effect
Vaccinia mCherry – inhibitors of vaccinia virus infection (mCherry reporter signal). Vaccinia virus mCherry reporter infection, fluorescence. Potency, µM (top dose mostly 36.5 µM), inactives show at the highest dose activity change, negative = inhibition, usual class: inhibitors. 310,000 compounds, 0.63% hits; calls by dose curve; tested in A549 cells; further: potency means the concentration at half of the fitted maximal effect; on the % scale 0 is the no-effect control and ±100 the full control effect; nearly all actives have a fitted effect of over 35% in size
LASV entry inh – Lassa virus entry inhibition | Potency, µM (titrated, usually from 37.9 µM), inactives show at the highest dose activity change, negative = inhibition, usual class: inhibitors | Lassa virus pseudotype entry inhibition, cell reporter | 300,000 compounds, 1.2% hits | AID 540256; calls by dose curve; tested in HEK293 cells; further: potency means the concentration at half of the fitted maximal effect; on the % scale 0 is the no-effect control and ±100 the full control effect; nearly all actives have a fitted effect of over 50% in size
Numbers without * were called inactive; i = inactive; ? = inconclusive; . = no result shown; [ ] = another dose, or the depositor's remark.

SMILES | Cycloheximide cs | VACV Venus inh | MARV entry inh | Shiga toxin inh | Vaccinia mCherry | LASV entry inh
CC(=O)c1ccc(NC(=O)c2ccc(NC(=O)c3ccco3)cc2)cc1 | -2.9 | -16.3% | 2.6%[46.1 µM] | -14.8 | -7.7% | 6.8%[46.1 µM]
CC(NC(=O)c1ccco1)c1nnc2n1CCN(Cc1ccc(N(C)C)cc1)CC2 (stereo unspecified) | . | -6.1% | . | . | -11.9% | .
CCOC(=O)c1noc2nc(C)n(CC(=O)Nc3ccc(OC)c(Cl)c3)c(=O)c12 | . | 4.8% | . | . | -6.8% | 7.2%[46.1 µM]
COc1ccc(Br)cc1/C=C/c1ccc2cccc(O)c2n1 | 23.6 | -22.3% | -1.2%[46.1 µM] | 44.4 | -23.9% | -20.0%[46.1 µM]
COC(=O)c1cc(/C=C/c2ccccc2)on1 | 11.0 | 0.3% | -1.6% | -16.5 | -6.6% | 6.7%
COc1ccc(N(CC(=O)NCc2ccccc2Cl)S(=O)(=O)c2c(C)nn(C)c2C)cc1 | . | 5.0% | -0.4%[46.1 µM] | . | 2.2% | -15.6%[46.1 µM]
Cc1csc(NC(=O)C2CCN(S(=O)(=O)c3cccs3)CC2)n1 | 7.9 | -1.3% | ? | -8.2 | -3.9% | -14.7%[46.1 µM]
O=C(NC1CCSc2ccccc21)c1ccccc1Br (stereo unspecified) | 24.5* | . | . | 22.8* | . | .
CCOC(=O)c1sc(=NC(=O)c2ccc(C)cc2)n(C)c1C | 51.5* | -0.8% | ? | 71.3* | 12.0% | 3.1%
COC(=O)[C@@]1(Cc2ccc(OC)cc2)[C@H]2c3cc(C(=O)N(C)C)n(Cc4ccc(OC(F)(F)F)cc4)c3C[C@H]2CN1C(=O)c1ccccc1 | -2.0 | ? | 9.2µM* | -13.7 | -21.2% | ?
CC1CC(C)(C)NC(=S)N1CCCC(=O)Nc1ccc2c(c1)OCCO2 (stereo unspecified) | 41.5* | -5.0% | 29.8%[46.1 µM] | 115.6* | -3.0% | 19.1%
Cc1nc(NC(=O)c2ccccc2)sc1-c1csc(Nc2cccc(Cl)c2)n1 | 18.7 | . | 0.0% | 56.1 | . | .
COc1cccc(NC(=O)C(=O)NCCc2csc(-c3ccc(C)cc3)n2)c1 | . | 2.0% | . | . | -0.4% | -10.4%[46.1 µM]
Cc1c(C(=O)NCc2ccc3c(c2)OCO3)oc2ccc(S(=O)(=O)N3CCC(C)CC3)cc12 | -3.0 | . | ? | 3.5 | . | ?
c1ccc(-n2nnc3cnccc32)cc1 | 23.6* | -13.2% | 10.6% | 24.0 | -25.2% | 10.9%
CC(=O)NC(=S)Nc1ccc(NC(=S)NC(=O)c2cccs2)cc1 | -4.2 | . | . | -13.1 | . | .
CC(C)c1ccc(NC(=O)c2ccc(Br)o2)cc1 | 40.3* | -23.5% | ? | 50.2* | -13.2% | ?
CC(/C=C/c1ccccc1)=N\NC(=O)CCc1ccccc1 | 7.1 | . | . | 16.5 | . | .
O=c1[nH]ncc(N/N=C\c2cccnc2)c1Cl | -2.5 | . | . | 17.3 | . | .
CC(C)c1c(C(=O)NCc2ccccn2)cnn1-c1nccc(-c2ccccc2F)n1 | . | -20.9% | . | . | -1.9% | .
COc1cc(=O)n2c(c1C(=O)N(C)Cc1nonc1C)CCN(CC1CC=CCC1)CC2 (stereo unspecified) | . | -15.6% | . | . | i | .
CSc1ccc(C(=O)N2CCc3ccc(NC(=O)c4ccccn4)cc3C2)cc1 | 58.4* | ? | ? | 106.6* | -17.4% | ?
OCc1ccccc1OCCCOc1cccc2cccnc12 | 26.3* | -17.8% | -5.8% | 53.2* | i | -0.8%
Cc1ccc(OCc2cc(C(=O)NC3CCOC3)no2)cc1C (stereo unspecified) | 20.2* | . | . | 25.2* | . | .
CC(=O)Nc1ccc(N/C=C/C(=O)c2ccc(Br)cc2)cc1 | -1.8 | . | . | 4.1 | . | .
SMILES | Cycloheximide cs | VACV Venus inh | MARV entry inh | Shiga toxin inh | Vaccinia mCherry | LASV entry inh
COc1cc(NC(=S)N2c3ccccc3CC2C)cc(OC)c1 (stereo unspecified) | -2.4 | -13.4% | ? | 3.6 | i | -1.1%
O=C(Nc1ccc(Cc2ccncc2)cc1)c1ccc(Br)o1 | 15.4* | -14.5% | 2.0%[46.1 µM] | 33.7 | i | 10.1%
CCCCNc1nc(Oc2ccc(=O)n(C)n2)nc(N2CCOCC2)n1 | . | 5.5% | 12.8%[46.1 µM] | . | 8.0% | 22.4%[46.1 µM]
Cc1ccc(NC(=O)NCc2ccc3c(c2)OCO3)cc1C | 23.4* | 0.1% | -1.8%[46.1 µM] | 42.9* | i | 20.3%
COc1cc2c(cc1NC(=O)c1cccnc1)oc1ccccc12 | 28.6* | -29.8% | -1.2% | 56.9 | ? | ?
Cn1nc(-c2cccnc2)nc2c(=O)n(C)c(=O)nc1-2 | . | 2.51µM* | . | . | 3.16µM* | .
Cc1cccc(-c2nnc(SCC(=O)N3CCCCC3)o2)c1 | . | -5.4% | ? | . | -11.9% | 18.8%[46.1 µM]
O=C(CCl)Nc1ccc(N2CCCCCC2)cc1 | 20.1* | -16.0% | ? | 57.6 | ? | ?
CC1=NN(c2ccccc2)C(=O)/C1=C/C=C/c1ccccc1 | -1.5 | 5.8% | ? | 10.0 | -7.9% | -21.1%
